Several values for one entry are separate records, joined by “and”; a condition that tells them apart may be missing. Identical values can stand only once. Among all 16,000 compounds or so, about 5,700 (36%) were called active. Not shown: some 24% with an inconclusive outcome. This is one part of the list. Unmarked numbers belong to inactive results. The call rests on the fitted dose curve; in most records, active means well fitted curve in the direction sought with a large enough effect; inconclusive means small, poorly fitted or top-dose-only effect, or effect the other way; inactive means no such curve, though single readings can be large or run the other way.
Target: Cytochrome P450 1A2 (Homo sapiens) (UniProt P05177)
Experiment: Cytochrome panel assay with activity outcomes
Conditions: recombinant CYP, pro-luciferin dealkylation, luminescence, p450-cyp1a2; series mostly up to 57.1 µM
Experimental: The P450 gene superfamily is involved in the metabolism and clearance of xenobiotics. This assay used various human CYP P450 isozymes to measure the dealkylation of various pro-luciferin substrates to luciferin. The luciferin is then measured by luminescence after the addition of a luciferase detection reagent. Pro-luciferin substrate concentration in the assay was equal to its KM for its CYP P450 isozyme. Inhibitors and some substrates limit the production of luciferin, and decrease measured luminescence.
NCGC Assay Protocol Summary:
1, Reagent, 2 uL, Isozyme and Pro-Luciferin
2, Library compounds, 23 nl, 40 uM to 0.24 nM dilution series
3, Controls, 23 nl, Isozyme specific inhibitor
4, Reagent, 2 uL, NADPH regeneration solution
5, Incubation time, 60 min, Isozyme specific temperature
6, Reagent, 4ul, Detection reagent
7, Incubation time, 20 min, Isozyme specific temperature
8, Detection, 1 sec, ViewLux luminescent read
The luciferase-based P450-GloTM Screening Systems were obtained from Promega (Madison, WI) for CYP 1A2 (V9770), CYP 2C9 (V9790), CYP2 C19 (V9880), CYP 2D6 (V9890), and CYP 3A4 Luciferin-PPXE (V9910) and were adapted for 1,536-well microplates and an automated protocol. The control compounds furafylline for 1A2 (F124), sulfaphenazole for CYP 2C9 (S0758), ketoconazole for CYP 2C19 (K1003), quinidine for 2D6 (Q3625), and ketoconazole for 3A4 (K1003) were purchased from Sigma Aldrich (St. Louis, MO). Recombinant P450 enzymes were obtained from baculovirus constructs expressed in insect cells (BD/Gentest).
Medium-binding white solid Kalypsys plates used. Mixtures kept on ice. 1A2: 10 nM 1A2, 100 uM Luc-ME, 100 mM KPO4; 2C9: 10 nM 2C9, 100 uM Luc-H, 25 mM KPO4; 2C19: 5 nM 2C19, 10 uM Luc-H EGE, 50 mM KPO4; 2D6: 5 nM 2D6, 30 uM Luc-ME EGE, 100 mM KPO4; 3A4: 10 nM, 25 uM Luc-PPXE. All amounts are reflected in their final concentration, working concentration is 2x.
NADPH regeneration solution: 1.3 mM NADP+, 3.3 mM glucose-6-phosphate, 3.3 mM MgCl2, 0.4 U/mL glucose-6-phosphate dehydrogenase for all isozymes, 200 mM KPO4 for 3A4. Mixture prepared at RT but kept on ice during automated run.
RT incubation in auxilliary plate hotel for 1A2, 2D6, and 3A4; 37C for 2C9 and 2C19.
Keywords: P450, CYP1A2, CYP2C19, CYP2C9, CYP2D6, CYP3A4, Luciferase, MLSMR, MLSCN, NIH Roadmap, qHTS, NCGC
On the % scale 0 is the no-effect control and ±100 the full control effect.

Sequence of Cytochrome P450 1A2 (Homo sapiens) (P05177 whole entry, looked up): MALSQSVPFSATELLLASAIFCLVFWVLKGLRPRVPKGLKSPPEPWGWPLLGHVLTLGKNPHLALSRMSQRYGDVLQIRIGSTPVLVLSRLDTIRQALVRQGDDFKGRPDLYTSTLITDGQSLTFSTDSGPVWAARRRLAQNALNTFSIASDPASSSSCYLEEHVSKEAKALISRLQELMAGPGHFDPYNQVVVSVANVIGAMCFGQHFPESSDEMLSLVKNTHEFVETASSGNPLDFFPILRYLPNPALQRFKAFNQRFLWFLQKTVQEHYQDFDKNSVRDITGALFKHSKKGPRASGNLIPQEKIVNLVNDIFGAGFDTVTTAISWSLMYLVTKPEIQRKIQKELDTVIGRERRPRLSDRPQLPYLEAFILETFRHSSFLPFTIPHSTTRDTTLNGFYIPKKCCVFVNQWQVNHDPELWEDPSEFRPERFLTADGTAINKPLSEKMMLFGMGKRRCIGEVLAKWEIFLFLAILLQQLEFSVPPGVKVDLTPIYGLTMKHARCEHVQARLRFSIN

SMILES	AC50	activity, negative = inhibition
NS(=O)(=O)c1cc([C@@]2(O)NC(=O)c3ccccc32)ccc1Cl	inactive	
O=C1OC(=O)[C@@H]2[C@@H]1[C@@H]1CC[C@H]2O1	inactive	
COc1cc(CCN)ccc1O	inactive	
COc1cc2c(cc1OC)[C@@]13CCN4CC5=CCO[C@H](CC(=O)O)[C@@H]([C@H]1N2)[C@H]5C[C@H]43		-21.3% [at 11.4 µM]
CCOP(=O)(OCC)C(NC(C)=O)C(Cl)(Cl)Cl (configuration not stated)	inactive	
CC1(C)[C@@H]2CC[C@]1(C)CN(CCC[N+](C)(C)C)C2		-6.81% [at 2.29 µM]
CC(C)(C)c1cc(C=C(C#N)C#N)cc(C(C)(C)C)c1O	10 µM (active)	
CCN(CC)c1ccc(/C=C2/C(=O)NC(=O)N(CC3CCCO3)C2=O)cc1 (configuration not stated)	12.6 µM (active)	
COC(=O)N1CCC2(CCCN(C)C2)CC1	inactive	
COC1=CC(=O)O[C@@H](/C=C\c2ccccc2)C1	3.16 µM (active)	
CN1C(=O)CCS(=O)(=O)[C@@H]1c1ccc(Cl)cc1	inactive	
CC(=O)N[C@@H]1CCSC1=O	inactive	
CC(=O)OC1N=C(c2ccccc2)c2cc(Br)ccc2N(C)C1=O (configuration not stated)	inactive	
CCOC(C(=O)OCCCN(CC)CC)(c1ccccc1)c1ccccc1	inactive	
CNCCc1c[nH]c2ccc(O)cc12	inactive	
CC(=O)NCCc1c[nH]c2ccccc12	15.8 µM (active)	
NC(=O)CN1CCCC1=O	inactive	
CN(C)Cc1c[nH]c2ccccc12	inactive	
CCC1(C)CC(=O)NC(=O)C1		-2.91% [at 25.6 µM]
C[C@@H]1C(=O)O[C@@H]2C[C@]34[C@H]5C[C@@H](C(C)(C)C)[C@@]36[C@@H](OC(=O)[C@@H]6O)O[C@@]4(C(=O)O5)[C@@]12O	inactive	
C[N+]1(C)[C@@H]2CC[C@H]1CC(OC(=O)c1c[nH]c3ccccc13)C2 (some centres not stated)	inactive	
C(#CCN1CCCC1)CN1CCCC1		1.87% [at 25.6 µM]
C[Se]C[C@@H](N)C(=O)O	inactive	

SMILES	AC50	activity, negative = inhibition
COc1cc(C(=O)OC2C[C@H]3CC[C@@H](C2)N3C)ccc1O (some centres not stated)	inactive	
COc1ccccc1CC1C(=O)C2CCN1CC2 (configuration not stated)	inactive	
COC(=O)N1CCC2(CCN(CC(C)C)CC2)CC1	inactive	
C=C[C@]12CN(C)[C@H]3C1[C@@]1(C(=O)Nc4ccccc41)[C@H]1C[C@H]2[C@H]3CO1		-3.88% [at 25.6 µM]
O=c1[nH]oc2c1CCNC2	inactive	
O=C1NC(=S)NC(=O)C1=Cc1cccc2cc3ccccc3cc12	0.398 µM (active)	
Cc1c2ccncc2c(C)c2c1[nH]c1ccccc12	0.02 µM (active)	
O=C(O)[C@H]1C[C@@H]1[C@H](NP(=O)(c1ccccc1)c1ccccc1)c1ccccc1	inactive	
CCCCc1nc2ccccc2c(=O)n1-c1ccccc1[N+](=O)[O-]	14.1 µM (active)	
c1ccc2c(c1)OC[C@@H](C1=NCCN1)O2	inactive	
CO[C@@H](C)[C@](O)(C(=O)OCC1=CCN2CC[C@@H](O)[C@H]12)C(C)C	inactive	
CNC[C@H](O)c1ccc(O)c(OC)c1	inactive	
O=C(c1cc2cc3ccc(Cl)cc3nc2o1)N1CCC2(CC1)OCCO2	6.31 µM (active)	
COc1cccc(-n2c(O)c(C=NCCN3CCOCC3)c(=O)[nH]c2=O)c1	inactive	
C=CCN1C[C@@H](C)N([C@H](c2ccc(C(=O)N(CC)CC)cc2)c2cccc(OC)c2)C[C@H]1C	inactive	
C[C@H](Br)CN(C[C@H](C)Br)c1ccc2c(c1)Cc1ccccc1-2	3.16 µM (active)	
CCCCN1C(=O)/C(=C/c2ccc(N(C)C)cc2)C(=O)N(Cc2ccco2)C1=O	15.8 µM (active)	
CC(C)(C)NC[C@H](O)c1ccccc1Cl	inactive	
N#CCCN	inactive	
NC(=O)CN1C[C@@H](O)CC1=O	inactive	
NC[C@@H](Cc1ccccc1)P(=O)(O)O		-9.3% [at 11.4 µM]
CN1[C@H]2CC(=O)C[C@@H]1[C@@H](O)C2	inactive	
COc1cc(C[C@H](C)N)c(OC)cc1I	6.31 µM (active) and 12.6 µM (active)	

SMILES	AC50	activity, negative = inhibition
NC(=NCCc1ccc(I)cc1)SCCCc1cnc[nH]1	15.8 µM (active)	
CC(C)(O/N=C(\C(=O)N[C@@H]1C(=O)N2C(C(=O)[O-])=C(C[n+]3ccccc3)CS[C@@H]12)c1csc(N)n1)C(=O)O	inactive	
c1ccc(CCCCN2CCC(c3ccccc3)CC2)cc1	15.8 µM (active)	
COc1ccc2[nH]cc(CCN)c2c1	1.58 µM (active)	
CN1CC[C@@]23c4ccccc4N[C@H]1[C@]21CCN(C)[C@@H]3Nc2ccccc21	inactive	
CCCCCCCCCCCCCC(=O)O[C@H]1[C@@H](C)[C@@]2(O)[C@@H](C=C(CO)C[C@]3(O)C(=O)C(C)=C[C@@H]23)C2C(C)(C)[C@]21OC(C)=O (some centres not stated)	inactive	
CCCc1cc2c(n1CCO)C(C)C1CN(C(=O)c3ccccc3)C(C)(C(=O)OC)C21 (configuration not stated)	inactive	
COc1c2c(cc3c1OCO3)CCN(C)C2	2 µM (active)	
C=C1[C@@H]2CC[C@H]3[C@@]4(C)C[C@@H](O[C@@H]5O[C@H](CO)[C@H](OS(=O)(=O)O)[C@@H](OS(=O)(=O)O)[C@@H]5OC(=O)CC(C)C)C[C@@H](C(=O)O)[C@H]4CC[C@@]3(C2)[C@H]1O	inactive	
C=C(C)c1ccccc1 (tested in a mixture with another compound)		-19.6% [at 2.29 µM]
C=C1CC[C@H](O)C/C1=C/C=C1\CCC[C@]2(C)[C@H]1CC[C@H]2[C@@H](C)CCCC(C)C	inactive	
CCCCC/C=C\C/C=C\C/C=C\C/C=C\CCCC(=O)NCC(=O)O	inactive	
CN(C)[C@@H]1C(=O)C(C(N)=O)=C(O)[C@]2(O)C(=O)C3=C(O)c4c(O)cccc4[C@@](C)(O)[C@H]3[C@H](O)[C@@H]12		-18.3% [at 25.6 µM]
CC(=O)[C@@H]1CC[C@@H]2[C@@H]3CCC4=CC(=O)CC[C@@]4(C)[C@H]3CC[C@]21C	inactive	
CN1[C@H](CC(=O)c2ccccc2)CCC[C@H]1C[C@H](O)c1ccccc1	15.8 µM (active)	
NC(N)=NS(=O)(=O)c1ccc(N)cc1		1.99% [at 25.6 µM]
COC(=O)N1CCN(C(=O)Cc2ccc(Cl)c(Cl)c2)[C@H](CN2CCCC2)C1	inactive	
COc1cc2c(c(OC)c1OC)-c1ccc(O)c(=O)cc1[C@H](N)CC2	inactive	
C[C@H](N)[C@H](O)c1ccc(O)c(O)c1	inactive	
C=C1[C@@H]2C[C@@]3([C@H]1O)[C@H]1C[C@@H]4[C@@]5(C)CC[C@H](O)[C@]4([C@H]1N(CC)C5)[C@H]3C[C@H]2O		-12.3% [at 25.6 µM]
CC(C)C(=O)Nc1ccc([N+](=O)[O-])c(C(F)(F)F)c1	0.316 µM (active)	
CO[C@@H]1CC=C2CCN3CCC4=C(CC(=O)OC4)[C@]23C1	inactive	
C[C@@]12CC[C@H](O)C[C@@H]1CC[C@H]1[C@H]2CC[C@@]2(C)[C@@H](C3=CC(=O)OC3)CC[C@]12O	inactive	

SMILES	AC50	activity, negative = inhibition
C=C[C@H]1CN2CC[C@@H]1C[C@H]2[C@@H](O)c1ccnc2ccccc12	inactive	
C(=NC12CN3CN(CN(C3)C1)C2)c1cccs1	inactive	
C[C@@]12CC[C@H]3[C@@H](CCC4=C(O)C(=O)CC[C@]43C)[C@H]1CCC2=O	inactive	
Nc1nc(N)c(Cn2ccnc2)c(=O)[nH]1		-19.7% [at 11.4 µM]
COc1ccc2[nH]cc(CCN(C)C)c2c1	15.8 µM (active)	
N[C@H](Cc1c[nH]c2ccccc12)P(=O)(O)O		-15.7% [at 11.4 µM]
NC(CCl)=N[C@H]1CN2CCC1CC2		-4.08% [at 11.4 µM]
COCCCNC(=S)NC1CC2CCCC(C1)N2Cc1cccs1 (configuration not stated)	inactive	
CN1CCCC2(CCN(C(=O)c3ccncc3)CC2)C1	inactive	
NC(N)=NCCN=C(N)N		-17.5% [at 11.4 µM]
CN1C2CCC1CC(OC(=O)c1ccc(Cl)cc1)C2 (configuration not stated)	inactive	
c1ccc(N2CC[C@@]3(CCCNC3)C2)nc1	inactive	
C[N+]1(C)C2CC(OC(=O)C(CO)c3ccccc3)CC1[C@@H]1O[C@H]21 (some centres not stated)	inactive	
CCCN1CCC[C@@H]2Cc3[nH]ncc3C[C@H]21	inactive	
N[C@@H]1C[C@H]1c1ccccc1	15.8 µM (active)	
COc1ccc(C[C@@H]2NC[C@H](O)[C@@H]2OC(C)=O)cc1	inactive	
CCN(CC)CCO[C@H]1CC[C@@]2(C)C(=CC[C@@H]3[C@H]2CC[C@]2(C)C(=O)CC[C@H]32)C1	inactive	
CC[N+](C)(C)c1cccc(O)c1	inactive	
COc1cc([C@H]2c3cc4c(cc3[C@@H](O)[C@@H]3COC(=O)[C@H]23)OCO4)cc(OC)c1OC	inactive	
NP(N)(=O)NC(=O)c1ccc(F)cc1	inactive	
NCc1cc(=O)[nH]o1	inactive	
C=CCN1CC[C@]23c4c5ccc(O)c4O[C@@H]2/C(=N/NC(=O)c2ccccc2)CC[C@@]3(O)[C@H]1C5	inactive	
CC(C)C[C@H](NP(=O)(O)O[C@@H]1O[C@@H](C)[C@@H](O)[C@@H](O)[C@H]1O)C(=O)N[C@@H](Cc1c[nH]c2ccccc12)C(=O)O	inactive	
